The results in this text go back to PubChem BioAssay (NCATS).

Assay [1] in a line: AP1 Signaling Pathway (AID 357).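 Note: ME-180 reporter cells stimulated with EGF at its EC50 level; % is set by controls: 0 for no effect and ±100 for the full control effect.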 In short, it runs like this:
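In this screen, ME-180 cells in Opti-MEM with 0.5% dialyzed FBS received EC50 EGF and compound titrations for 5 h. AP-1 reporter beta-lactamase was detected via CCF4 ratio, giving AC50 for positive and negative modulators.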

Assay [2] concerns the target Cytochrome P450 1A2 (Homo sapiens) (UniProt P05177). Put plainly: p450-cyp1a2 (AID 410; calls by dose curve; note: potency is the fitted concentration of half-maximal effect). In outline: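 Human CYP1A2 (20nM) demethylated Luciferin-ME at its Km (100uM) in 100mM KPO4. After 10 min compound preincubation, NADPH regeneration ran the reaction 60 min at room temperature. Luciferin was read by luminescence, normalized to 57 uM furafylline.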
Assay [3] can be described thus: NFAT Signaling Pathway (AID 444).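 Note: carbachol stimulus at about its EC50 of 1 µM final; % is set by controls: 0 for no effect and ±100 for the full control effect.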 Particulars: Jurkat NFAT-bla M1, carbachol, beta-lactamase ratio, 5 h; at 38 µM (top of the series) unless noted. In short, it runs like this:
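Jurkat cells carrying an NFAT-driven β-lactamase reporter and co-transfected muscarinic M1 receptor were treated with compound plus carbachol (1 uM final, an EC50 level) for 5 h at 37 °C. CCF4 loading followed for 1 h at RT; 460/530 nm ratio gave %activity.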

Assay [4] has as its target Glucocorticoid receptor (Homo sapiens) (UniProt P04150). Put plainly: GR-GFP Redistribution (AID 450;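 active = compounds whose dose series gives a full or clear partial fitted curve of increased nuclear translocation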; note: potency is the fitted concentration of half-maximal effect). To be noted: U2OS GR-GFP nuclear translocation, laser cytometry, 2 h.
Assay [5] shares this target. Description: GR-EFC Redistribution (AID 451; calls by dose curve; note: potency is the fitted concentration of half-maximal effect). Particulars: CHO-K1 GR-EFC translocation, beta-gal luminescence, 2 h. In short, it runs like this:
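CHO-K1 cells stably expressing nuclear-localized β-gal enzyme acceptor and GR fused C-terminally to the enzyme donor fragment; ligand-driven nuclear translocation restores β-gal by complementation. Compounds titrated up to 46 uM final, 2 h at 37 °C; luminescence read.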

Assay [6] concerns the target 3',5'-cyclic-AMP phosphodiesterase 4B (Homo sapiens) (UniProt Q07343). Description: qHTS Assay for Inhibitors of PDE-IV (AID 607; active = well fitted activation curve with a large enough effect in the main read-out, with a control signal flat, not every such curve was filed as active; note: potency is the fitted concentration of half-maximal effect). In short, it runs like this:
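The readout is membrane depolarisation from a cAMP-sensing CNG channel, detected with a potential dye at ex 535/em 590. Cells were HEK293-derived (endogenous PDE-IV) at 1000 cells/well, titrated up to 22.9 uM final.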
In general terms: Quantitative high-throughput screening tests each substance at several concentrations.

Assay [7] can be described thus: Stat Signaling Pathway (AID 446).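 Note: ME-180 cervical cancer cells given 40 pM IL-6 alongside compound; SIE-controlled beta-lactamase reporter measured as 460/530 nm FRET emission ratio; % is set by controls: 0 for no effect and ±100 for the full control effect.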 Particulars: ME-180 SIE beta-lactamase reporter, IL-6 stimulated, 5 h; at 38 µM (top of the series) unless noted. In outline:
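Screening format detects activators and inhibitors alike: ME-180 SIE-bla cells stimulated at 40 pM IL-6 for 5 hrs with compound, then dual-emission beta-lactamase read at 405 nm excitation.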

The target of assay [8] is Mitogen-activated protein kinase 10 (Mus musculus) (UniProt Q61831). Put plainly: JNK3 AlphaScreen Assay (AID 530).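 Note: kinase came from lysate of stimulated human HepG2 cells; signal reports phosphorylation of biotinylated GST-cJun 1-79 at Ser73 with 10 µM ATP; % is set by controls: 0 for no effect and ±100 for the full control effect.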 In short, it runs like this: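 JNK3 came from HepG2 lysates pre-activated with IL-1beta and TNF-alpha and phosphorylated biotinylated GST-cJun (1-79) at 10 uM ATP, pH 7.6, room temperature. Compounds were titrated. AlphaScreen signal used anti-phospho-cJun (Ser73) antibody.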
Background: Bead proximity is the source of the signal in Alpha formats.

A number with no mark means an inactive call. Results filed as inconclusive are left out. Activity calls are given as the source filed them. Unless noted, calls come from the whole dose curve; as a rule, active = well fitted curve in either direction with a large enough effect (not every such curve was filed as active); inconclusive = small, poorly fitted or top-dose-only effect, or another doubt; inactive = flat fitted curve, though single readings scatter. A value given as a limit tells only on which side of the number the result lay.

Chain of 3',5'-cyclic-AMP phosphodiesterase 4B (Homo sapiens) (Q07343 whole entry, looked up): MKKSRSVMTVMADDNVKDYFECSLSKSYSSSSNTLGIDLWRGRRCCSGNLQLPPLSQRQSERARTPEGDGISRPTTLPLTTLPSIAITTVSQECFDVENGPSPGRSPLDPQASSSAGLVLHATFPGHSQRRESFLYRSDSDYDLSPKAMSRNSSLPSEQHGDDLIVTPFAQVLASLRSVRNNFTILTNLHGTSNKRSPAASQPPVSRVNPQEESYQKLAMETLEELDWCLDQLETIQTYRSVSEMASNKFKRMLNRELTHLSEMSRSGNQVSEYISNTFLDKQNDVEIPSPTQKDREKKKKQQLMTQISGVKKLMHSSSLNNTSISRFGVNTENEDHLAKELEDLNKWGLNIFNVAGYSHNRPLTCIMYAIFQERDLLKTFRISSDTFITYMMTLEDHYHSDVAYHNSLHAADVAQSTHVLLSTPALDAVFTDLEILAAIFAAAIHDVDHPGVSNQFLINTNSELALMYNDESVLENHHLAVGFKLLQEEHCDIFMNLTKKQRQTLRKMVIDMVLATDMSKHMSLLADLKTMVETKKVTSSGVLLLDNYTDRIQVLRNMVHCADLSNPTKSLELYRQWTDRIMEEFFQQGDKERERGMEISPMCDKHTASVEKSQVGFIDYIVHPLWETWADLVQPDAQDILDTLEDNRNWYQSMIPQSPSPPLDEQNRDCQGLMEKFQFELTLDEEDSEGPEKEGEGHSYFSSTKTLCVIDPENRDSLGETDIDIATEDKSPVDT
Chain of Glucocorticoid receptor (Homo sapiens) (P04150 whole entry, looked up): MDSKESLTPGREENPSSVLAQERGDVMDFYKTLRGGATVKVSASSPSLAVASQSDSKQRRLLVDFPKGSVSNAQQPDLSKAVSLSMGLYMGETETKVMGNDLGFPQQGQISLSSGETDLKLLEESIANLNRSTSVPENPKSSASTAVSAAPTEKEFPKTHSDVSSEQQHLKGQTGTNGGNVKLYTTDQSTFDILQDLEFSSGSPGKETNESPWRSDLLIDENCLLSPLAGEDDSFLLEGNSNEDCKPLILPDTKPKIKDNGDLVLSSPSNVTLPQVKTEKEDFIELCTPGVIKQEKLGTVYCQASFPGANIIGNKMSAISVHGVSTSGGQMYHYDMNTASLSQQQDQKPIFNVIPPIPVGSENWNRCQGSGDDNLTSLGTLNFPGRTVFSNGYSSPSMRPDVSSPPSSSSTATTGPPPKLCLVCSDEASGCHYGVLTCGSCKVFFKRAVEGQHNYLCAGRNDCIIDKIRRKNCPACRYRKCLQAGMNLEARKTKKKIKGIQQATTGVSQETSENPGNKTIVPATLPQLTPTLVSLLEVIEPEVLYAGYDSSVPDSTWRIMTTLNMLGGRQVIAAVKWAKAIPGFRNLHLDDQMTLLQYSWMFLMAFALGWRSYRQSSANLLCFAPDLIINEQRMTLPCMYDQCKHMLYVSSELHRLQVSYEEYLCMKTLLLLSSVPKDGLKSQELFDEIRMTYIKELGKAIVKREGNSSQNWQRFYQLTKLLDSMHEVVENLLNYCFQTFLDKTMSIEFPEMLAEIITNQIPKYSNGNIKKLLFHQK
Chain of Cytochrome P450 1A2 (Homo sapiens) (P05177 whole entry, looked up): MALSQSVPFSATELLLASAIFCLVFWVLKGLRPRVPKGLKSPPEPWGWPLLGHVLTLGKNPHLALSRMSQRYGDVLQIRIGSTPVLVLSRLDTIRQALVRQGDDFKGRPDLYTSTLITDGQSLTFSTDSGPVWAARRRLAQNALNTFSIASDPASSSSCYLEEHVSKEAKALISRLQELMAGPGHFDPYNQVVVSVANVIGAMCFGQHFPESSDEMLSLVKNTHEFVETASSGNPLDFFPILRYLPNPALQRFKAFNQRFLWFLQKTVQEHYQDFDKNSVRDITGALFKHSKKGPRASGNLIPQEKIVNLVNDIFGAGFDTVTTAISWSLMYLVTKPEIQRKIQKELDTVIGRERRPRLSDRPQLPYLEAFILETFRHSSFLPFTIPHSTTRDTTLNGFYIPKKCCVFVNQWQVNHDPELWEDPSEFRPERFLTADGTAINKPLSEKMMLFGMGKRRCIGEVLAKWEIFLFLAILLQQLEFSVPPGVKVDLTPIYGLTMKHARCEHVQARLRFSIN

As to `CN(N=O)c1cc(O)ccc1O`, in assay [1], the call was inactive. Also, the Potency in assay [2] was 31.6 µM (active); in assay [4] it was > 46 µM; in assay [5] it was > 46 µM. For the same compound, the activity change, negative = inhibition in assay [3] was 0.498%. Moreover, the Potency result in assay [6] is “inactive”.
On to `Clc1ccc(N2C[C@H]3CC[C@@H](C2)N3)nn1`, for which the call in assay [1] and in assay [8] was inactive. Also, the activity change, negative = inhibition in assay [3] is -11.9%. In assay [7], the activity, negative = inhibition is 37.1%. Besides, the Potency in assay [4] and in assay [5] was > 46 µM each time. Also, in assay [6], the Potency entry was “inactive”.
For the compound `CCC1(C)CC(=O)NC(=O)C1`, the call in assay [1] and in assay [8] was inactive. Besides, the activity change, negative = inhibition in assay [3] is -6.48% [at 17.2 µM]. For the same compound, the activity, negative = inhibition in assay [7] was -0.442% [at 17.2 µM]. In assay [5], the Potency is > 20.6 µM. The Potency result in assay [6] is “inactive”.
As to `CCCN(CCC)[C@@H]1CCc2cccc(O)c2C1`, the compound was called inactive in assay [1] and in assay [8]. Further, in assay [3], the activity change, negative = inhibition was -1.36%. For the same compound, in assay [7], the activity, negative = inhibition was -0.802%. Also, the Potency in assay [5] was > 46 µM. The Potency entry in assay [6] is “inactive”.
Take `c1ccc2cc(CC3=NCCN3)ccc2c1`: the compound was called inactive in assay [1] and in assay [8]. The activity change, negative = inhibition in assay [3] was -0.608%. The activity, negative = inhibition in assay [7] is -3.81%. Besides, the Potency entry in assay [6] was “inactive”.
`C[C@@H]1O[C@H](C[N+](C)(C)C)CS1`: the compound was classed as inactive in assay [1] and in assay [8]. Moreover, the activity, negative = inhibition in assay [7] is 19.2%. Also, the Potency in assay [5] was > 46 µM; in assay [6], 1.26 µM (active).
On to `O=C(O)c1cc[c]([Hg][Cl])cc1`, for which the result in assay [1] and in assay [8] was inactive. Also, the activity, negative = inhibition in assay [7] was -0.208%. For the same compound, the Potency in assay [4] and in assay [5] was > 46 µM throughout.
On to `COc1ccc2[nH]cc(CCN)c2c1`, for which the call in assay [1] and in assay [8] was inactive. The activity change, negative = inhibition in assay [3] was -0.77%. In addition, the activity, negative = inhibition in assay [7] is -1.18%. For the same compound, in assay [5], the Potency was > 46 µM. Moreover, in assay [6], the Potency result is “inactive”.
`C[N+](C)(C)CC#CCOC(=O)Nc1cccc(Cl)c1`: the outcome in assay [1] and in assay [8] was inactive. Also, the activity change, negative = inhibition in assay [3] was 11.3%. Moreover, the activity, negative = inhibition in assay [7] was -8.8%. In addition, the Potency in assay [5] was > 46 µM. In assay [6], the Potency entry was “inactive”.
`O=S(=O)(O)c1cc(O)ccc1O`: the compound was classed as inactive in assay [1] and in assay [8]. Moreover, the activity change, negative = inhibition in assay [3] was -8.18% [at 17.2 µM]. Besides, the activity, negative = inhibition in assay [7] was 11.9% [at 17.2 µM]. Also, the Potency in assay [5] was > 20.6 µM. In assay [6], the Potency result was “inactive”.
Regarding `NC(=O)COc1c(F)cc(SCCNS(=O)(=O)c2ccccc2)cc1F`, the call in assay [1] and in assay [8] was inactive. Moreover, the activity change, negative = inhibition in assay [3] is 20.9%. In addition, the Potency in assay [5] is > 46 µM. Moreover, the Potency entry in assay [6] is “inactive”.
As to `CCCN(CCC)C1Cc2cc(OC)c(OC)cc2C1`, the compound was called inactive in assay [1] and in assay [8]. In addition, in assay [7], the activity, negative = inhibition was 21.3%. Besides, the Potency in assay [4] and in assay [5] was > 46 µM throughout. Further, the Potency result in assay [6] was “inactive”.
In the case of `COc1ccc(OC)c(C(O)C(C)N)c1` (stereo unspecified), in assay [1], the call was inactive. Moreover, the activity, negative = inhibition in assay [7] was 2.12% [at 17.2 µM]. In addition, in assay [4], the Potency is > 20.6 µM.
With `C[C@H](N)CN1CCc2ccc(Br)cc21`, the call in assay [1] was inactive. For the same compound, the activity, negative = inhibition in assay [7] is -29.5%. For the same compound, the Potency in assay [5] was > 46 µM. For the same compound, the Potency entry in assay [6] is “inactive”.
